Experimental data published in PubChem BioAssay (NCI).
This is part of a sample that, as a whole, favours compounds with a hit. Of some 83,000 tested, about 20% had one in any assay.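 Cell lines were cultured in 96-well plates, exposed to a single compound concentration, and assessed for percent growth 48 hours later.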 Unmarked numbers belong to inactive results. The source made the active and inactive calls. The calls were made as follows: active = growth percent below 10; inactive = the rest.

The molecules below were run on SF-295 CNS (assay: NCI-60 one-dose screen, 48 h (100 = growth as untreated, 0 = no growth, -100 = all killed)). Conditions: 10 µM unless noted.

SMILES	growth
CCCCN1C(=O)/C(=c2\sc3n(c2=O)C2C(NN=3)N(CC)C(=O)N2CC)c2ccccc21 (stereo not given)	2.37% (active)
COc1ccc2c(O)c(/C=C3\N=Nc4ncccc43)oc2c1C[C@H]1CCNC[C@H]1F	18.9%
COc1ccc2c(O)c(/C=C3\N=Nc4ccccc43)oc2c1C[C@@H]1CCNC[C@H]1F	79.2%
COc1ccc(N2CCC(=O)NC2=S)cc1	100%
CC(=O)OCc1nc(C#N)c(N(C)C)o1	108%
O=C(Nc1ccc(NC(=O)c2cc(=O)[nH]c3ccccc23)cc1)Nc1cccc(C(F)(F)F)c1	74.5%
CCN(CC)CCCN1C(=O)c2c(c(C)c3c(oc4cc(O)ccc43)c2C)C1=O	110%
COc1cc(OC)cc(C2=C3CC[C@@H]4[C@H](CC[C@]5(C)C(=O)CC[C@@H]45)C3=CC3C(O)c4cccnc4N4C(=O)COC234)c1 (stereo not given in full)	97.6%
Oc1ccc(CN2CCC(N3CCCCC3)CC2)c2cccnc12	38.4%
CN(C)CC(=O)Nc1ccc2ncnc(Nc3ccc(Oc4cccc(C(F)(F)F)c4)c(Cl)c3)c2c1	90.3%

These molecules were tested on SF-539 CNS in the same assay as above. Conditions: 10 µM unless noted.

SMILES	growth
COC(=O)c1ccc2c(c1)C(=O)c1c-2n(CCCN)c(=O)c2cc([N+](=O)[O-])ccc12	-94.2% (active)
O=C(Nn1c2c(sc1=Nc1ccccc1)C(=O)c1ccccc1C2=O)c1cc2ccc1CCc1ccc(cc1)CC2	92.6%
O=C(CN1C(=O)CCC1=O)Nc1ncc(Cc2ccc(F)cc2)s1	98.7%
Nc1ncnc2c1N=C(c1ccc(Cl)cc1)CC(c1ccc3c(c1)OCO3)N2 (stereo not given)	88.3%
N#C/C(=C/c1ccc([N+](=O)[O-])cc1)n1nnc2cc(F)c(F)cc21	20.7%
COc1ccc(C(=O)Nc2ncc(Cc3ccc(F)cc3)s2)cc1	-9.59% (active)
CCN1CCN(Cc2cn(CC(=O)Nc3ccc4c(ccn4Cc4ccccc4)c3)nn2)CC1	102%
CCOC(=O)C1=C(NC)OCC1=O	104%
CC(=O)c1cc(O)c2ccccc2c1O	97.5%
CC1(C)CC[C@]2(c3nnc(-c4ccncc4)o3)CC[C@H]3C(=CC[C@H]4[C@@]3(C)CC[C@H]3C(C)(C)C(=O)CC[C@]43C)[C@@H]2C1	76.3%
CC(C)(C)n1cc(-c2ccnc(NCCCNS(=O)(=O)c3ccc(F)cc3)c2)c(-c2cccc(F)c2)n1	68.7%
COc1cc(CNS(=O)(=O)c2ccc(C)cc2)ccc1OCc1cn(-c2ccc(Br)cc2)nn1	107%
Cc1ccc(-c2csc(NC(=O)CN3CCN(c4cc5c(cc4F)c(=O)c(C(=O)O)cn5C4CC4)CC3)n2)cc1	23.7%
CCCCCCCCCCCCCCCCCCOc1ccccc1CC(=O)OCC[N+]1(C)CCCC1	40.2%
COc1ccc(-c2nc(/C=C3\SC(=NCc4ccccc4)NC3=O)c3ccccn23)cc1	-43.4% (active)
COc1ccc2c3c([nH]c2c1)C(=O)c1nc(C)ccc1C3=O	54.8%
CN(CCOc1ccc(C#N)cc1)CCOc1ccc(C#N)cc1	96.1%
CCN1C(=O)N(CC)C2C1NN=c1s/c(=C\c3cccc([N+](=O)[O-])c3)c(=O)n12 (stereo not given)	-4.28% (active)
O=C(CCCCCCN1CC(=O)N2[C@H](c3cc(Br)cs3)c3[nH]c4ccccc4c3C[C@H]2C1=O)NO	43.3%
Cc1ccc(/C=C2\CN(C(=O)OC(C)(C)C)C/C(=C\c3ccc(C)cc3)C2=O)cc1	90.4%

SMILES	growth
CN(C)CCNC(=O)c1cccc(-c2cnc3ccc(-c4ccc5c(c4)OCO5)nn23)c1	66.9%
Cn1c(=O)c2c(nc(NC3=NS(=O)(=O)c4ccccc43)n2CC(=O)N2CCc3ccccc32)n(C)c1=O	98.1%
Cc1ccc(NC(=S)NNC(=S)NNc2ccccc2)cc1C	103%
C=CCn1c(SCC(=O)Nc2ccc(C(=O)/C=C/c3cc4cc(OC)ccc4nc3Cl)cc2)nnc1-c1ccc(Br)cc1	89.5%
CCCC(=O)NC(c1ccc2c(c1)OCO2)c1ccc2cccnc2c1O (stereo not given)	9.93% (active)
c1ccc(C2=NN[C@H](c3cn(-c4ccccc4)nc3-c3ccccc3)C2)cc1	38.5%
C[C@@H]1CCC[C@H]1CC(N)C(=O)O (stereo not given in full)	105%
O=C1c2cccnc2C(=O)c2c1c(C(=O)NCCCN1CCCCC1)c1ccccn21	-61.2% (active)
CCCCCCCCn1ccc2cc(NC(=O)Cn3cc(CN4CCCCC4)nn3)ccc21	-42.3% (active)
COC(C(=O)[C@@H](O)[C@@H](C)O)[C@@H]1Cc2cc3cc(O[C@H]4C[C@@H](O[C@H]5C[C@@H](O)[C@H](O)C(C)O5)[C@H](O)C(C)O4)c(C)c(O)c3c(O)c2C(=O)[C@H]1O[C@H]1C[C@@H](O[C@H]2C[C@@H](O[C@H]3C[C@@H](O)[C@H](OC)C(C)O3)[C@@H](O)C(C)O2)[C@H](O)C(C)O1 (stereo not given in full)	-23.6% (active)
CCCCN1C(=O)/C(=c2\sc3n(c2=O)C2C(NN=3)N(CC)C(=O)N2CC)c2ccccc21 (stereo not given)	-40.4% (active)
COc1ccc2c(O)c(/C=C3\N=Nc4ncccc43)oc2c1C[C@H]1CCNC[C@H]1F	-29.9% (active)
COc1ccc2c(O)c(/C=C3\N=Nc4ccccc43)oc2c1C[C@@H]1CCNC[C@H]1F	-82.9% (active)
COc1ccc(N2CCC(=O)NC2=S)cc1	99.4%
CC(=O)OCc1nc(C#N)c(N(C)C)o1	92.1%
O=C(Nc1ccc(NC(=O)c2cc(=O)[nH]c3ccccc23)cc1)Nc1cccc(C(F)(F)F)c1	50.1%
CCN(CC)CCCN1C(=O)c2c(c(C)c3c(oc4cc(O)ccc43)c2C)C1=O	96.4%
COc1cc(OC)cc(C2=C3CC[C@@H]4[C@H](CC[C@]5(C)C(=O)CC[C@@H]45)C3=CC3C(O)c4cccnc4N4C(=O)COC234)c1 (stereo not given in full)	102%
Oc1ccc(CN2CCC(N3CCCCC3)CC2)c2cccnc12	22%
CN(C)CC(=O)Nc1ccc2ncnc(Nc3ccc(Oc4cccc(C(F)(F)F)c4)c(Cl)c3)c2c1	90.8%
